In one experiment the target is Neurogenic locus notch homolog protein 2 (Homo sapiens) (UniProt Q04721). Briefly: small molecules binding Notch2 protein – biochemical, small-molecule microarray, 635 nm fluorescence, stem cell growth factors, primary screen (AID 1073). The settings on record: higher = more signal.
Chain of Neurogenic locus notch homolog protein 2 (Homo sapiens) (Q04721 whole entry, looked up): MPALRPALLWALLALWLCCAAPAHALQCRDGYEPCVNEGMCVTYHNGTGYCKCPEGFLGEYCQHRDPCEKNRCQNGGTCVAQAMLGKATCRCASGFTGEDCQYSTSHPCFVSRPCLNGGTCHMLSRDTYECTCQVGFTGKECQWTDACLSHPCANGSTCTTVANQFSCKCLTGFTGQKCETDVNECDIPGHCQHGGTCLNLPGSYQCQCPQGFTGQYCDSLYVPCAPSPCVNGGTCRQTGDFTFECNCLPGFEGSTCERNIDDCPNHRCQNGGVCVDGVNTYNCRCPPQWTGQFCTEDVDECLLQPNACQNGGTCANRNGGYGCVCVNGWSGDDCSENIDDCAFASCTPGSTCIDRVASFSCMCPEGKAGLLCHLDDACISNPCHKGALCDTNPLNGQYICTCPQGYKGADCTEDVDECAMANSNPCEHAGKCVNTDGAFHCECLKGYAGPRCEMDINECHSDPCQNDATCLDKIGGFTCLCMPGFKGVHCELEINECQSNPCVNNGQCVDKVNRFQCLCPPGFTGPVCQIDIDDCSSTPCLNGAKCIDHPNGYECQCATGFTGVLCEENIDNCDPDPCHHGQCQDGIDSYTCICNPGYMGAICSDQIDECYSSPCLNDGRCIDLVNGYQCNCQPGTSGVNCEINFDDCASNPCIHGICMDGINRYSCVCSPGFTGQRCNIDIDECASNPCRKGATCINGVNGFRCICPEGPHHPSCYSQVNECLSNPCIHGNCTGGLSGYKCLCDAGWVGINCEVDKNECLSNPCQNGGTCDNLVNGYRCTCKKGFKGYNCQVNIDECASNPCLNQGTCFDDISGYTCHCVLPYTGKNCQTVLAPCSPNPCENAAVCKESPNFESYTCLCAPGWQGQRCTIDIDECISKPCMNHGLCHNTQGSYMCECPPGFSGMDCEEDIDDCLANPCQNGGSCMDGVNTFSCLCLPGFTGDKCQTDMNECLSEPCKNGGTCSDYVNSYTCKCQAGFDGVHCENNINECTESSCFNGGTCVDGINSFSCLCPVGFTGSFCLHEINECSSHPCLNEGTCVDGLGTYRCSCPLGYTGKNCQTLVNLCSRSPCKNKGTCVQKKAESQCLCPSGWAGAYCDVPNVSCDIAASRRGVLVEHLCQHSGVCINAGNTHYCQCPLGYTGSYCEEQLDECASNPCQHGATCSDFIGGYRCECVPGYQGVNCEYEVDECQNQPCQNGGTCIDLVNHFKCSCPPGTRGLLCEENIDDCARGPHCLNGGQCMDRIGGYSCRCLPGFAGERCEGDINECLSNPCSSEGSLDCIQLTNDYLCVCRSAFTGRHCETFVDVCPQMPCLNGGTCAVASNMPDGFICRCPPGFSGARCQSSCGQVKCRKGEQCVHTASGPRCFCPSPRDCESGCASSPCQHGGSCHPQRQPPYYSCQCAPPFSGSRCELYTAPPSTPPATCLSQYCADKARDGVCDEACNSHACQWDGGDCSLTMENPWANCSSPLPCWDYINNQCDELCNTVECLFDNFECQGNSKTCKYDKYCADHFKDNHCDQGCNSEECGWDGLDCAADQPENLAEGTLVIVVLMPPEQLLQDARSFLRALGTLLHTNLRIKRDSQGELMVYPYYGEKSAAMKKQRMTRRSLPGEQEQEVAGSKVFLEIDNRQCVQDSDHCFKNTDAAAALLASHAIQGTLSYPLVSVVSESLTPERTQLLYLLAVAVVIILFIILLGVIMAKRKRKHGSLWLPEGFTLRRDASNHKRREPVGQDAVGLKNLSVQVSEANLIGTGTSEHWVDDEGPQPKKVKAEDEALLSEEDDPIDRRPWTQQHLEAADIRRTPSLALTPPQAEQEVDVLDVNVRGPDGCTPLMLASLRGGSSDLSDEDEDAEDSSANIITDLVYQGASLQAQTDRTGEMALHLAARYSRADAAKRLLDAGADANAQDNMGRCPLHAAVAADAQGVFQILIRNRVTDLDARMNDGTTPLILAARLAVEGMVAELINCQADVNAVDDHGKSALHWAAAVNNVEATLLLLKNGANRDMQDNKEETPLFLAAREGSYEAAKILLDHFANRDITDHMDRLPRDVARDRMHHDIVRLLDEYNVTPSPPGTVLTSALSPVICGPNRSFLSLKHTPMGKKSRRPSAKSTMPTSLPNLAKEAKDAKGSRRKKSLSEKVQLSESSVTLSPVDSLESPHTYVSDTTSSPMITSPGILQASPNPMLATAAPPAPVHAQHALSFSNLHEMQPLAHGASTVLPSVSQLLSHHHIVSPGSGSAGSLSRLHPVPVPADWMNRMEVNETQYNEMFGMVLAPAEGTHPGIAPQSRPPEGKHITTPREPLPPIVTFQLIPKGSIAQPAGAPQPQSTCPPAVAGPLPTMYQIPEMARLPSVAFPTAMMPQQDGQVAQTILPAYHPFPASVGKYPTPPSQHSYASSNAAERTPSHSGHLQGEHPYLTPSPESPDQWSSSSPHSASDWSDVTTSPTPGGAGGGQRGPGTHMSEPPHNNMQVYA
`COC(=O)C(CC#Cc1ccc2c(c1)[C@]1(C(=O)N2)[C@H](C(=O)N2CCCCCCC2)[C@H]2C(=O)O[C@H](c3ccccc3)[C@H](c3ccccc3)N2[C@@H]1c1ccc(O)cc1)C(=O)OC`: the composite z-score was -1.07.

Regarding `C=C[C@H](OC)[C@@H](OC(=O)Nc1ccc(SC)cc1)c1ccc(O)c(F)c1`, the composite z-score was found to be 0.474. In turn, `O=C1O[C@@H](c2ccccc2)[C@@H](c2ccccc2)N2[C@@H](c3ccc(OCCO)cc3)[C@]3(C(=O)Nc4ccc(C#CCCO)cc43)[C@@H](C(=O)N3CCN(c4ncccn4)CC3)[C@H]12` gave a composite z-score of 0.731. Consider `C=CCC(OC(C)=O)[C@@H]1[C@@H](N(Cc2cccc3ccccc23)C(=O)Cc2ccc(F)cc2)c2cc(OCCCO)ccc2N1C(=O)Cc1ccc2ccccc2c1` (stereo not given in full), for which the composite z-score was -0.241. In turn, `O=C1O[C@@H](c2ccccc2)[C@@H](c2ccccc2)N2[C@@H](c3ccc(O)cc3)[C@]3(C(=O)Nc4ccc(C#CC5(O)CCCCCC5)cc43)[C@@H](C(=O)Nc3nc4ccccc4s3)[C@H]12` had a composite z-score of 1.49. In turn, `C#CCCCON=C1C[C@@H](O)[C@@H](O)[C@@H]2[C@@H]3C(=O)N(Cc4ccc5c(c4)OCO5)C(=O)[C@@H]3CC[C@@H]12` yielded a composite z-score of 0.204. `O=C1O[C@H](c2ccccc2)[C@H](c2ccccc2)N2[C@H]1[C@@H](C(=O)NC[C@H](O)c1ccccc1)[C@]1(C(=O)Nc3ccc(C#CC4(O)CCCCCC4)cc31)[C@H]2c1ccc(OCCO)cc1` displayed a composite z-score of 1.19.

`CCOC(=O)C1=C[C@@H](c2ccccc2)N(S(=O)(=O)c2ccc(C)cc2)[C@H]1c1ccc(F)cc1` displayed a composite z-score of 1.6. Same read-out and setting: next, `O=[N+]([O-])c1ccc(C[n+]2ccc3ccc(O)cc3c2)o1`: 0.37.

The target in the next experiment is Pro-neuregulin-1, membrane-bound isoform (Homo sapiens) (UniProt Q02297). The experiment in a line: small molecules binding neuregulin-1 protein – biochemical, small-molecule microarray, fluorescence 635/667, psychiatric disease protein project, primary screen (AID 1075).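 Note: score combines 667 nm spot fluorescence with signal to noise.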 The note with it: NRG1 binding, 635 nm fluorescence, higher = more signal.
Chain of Pro-neuregulin-1, membrane-bound isoform (Homo sapiens) (Q02297 whole entry, looked up, canonical isoform): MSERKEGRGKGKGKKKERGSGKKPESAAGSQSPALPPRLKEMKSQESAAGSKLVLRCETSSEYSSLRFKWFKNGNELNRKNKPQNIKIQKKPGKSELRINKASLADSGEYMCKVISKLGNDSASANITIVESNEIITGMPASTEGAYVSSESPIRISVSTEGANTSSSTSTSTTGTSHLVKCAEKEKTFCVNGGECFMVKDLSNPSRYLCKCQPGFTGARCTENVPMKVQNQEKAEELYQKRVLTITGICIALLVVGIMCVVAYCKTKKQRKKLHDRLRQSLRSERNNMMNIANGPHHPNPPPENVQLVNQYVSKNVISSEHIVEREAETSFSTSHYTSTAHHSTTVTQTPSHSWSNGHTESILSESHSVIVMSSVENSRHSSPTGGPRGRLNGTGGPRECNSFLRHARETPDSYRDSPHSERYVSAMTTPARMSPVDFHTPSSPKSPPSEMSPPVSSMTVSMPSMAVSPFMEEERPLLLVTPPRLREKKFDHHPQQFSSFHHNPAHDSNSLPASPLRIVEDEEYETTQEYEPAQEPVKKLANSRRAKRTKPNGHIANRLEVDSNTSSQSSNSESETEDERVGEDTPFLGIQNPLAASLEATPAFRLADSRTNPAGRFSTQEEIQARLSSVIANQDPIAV
Molecule `CCCNC(=O)[C@@]1(Sc2ccc(C)cc2)CC(=O)N(Cc2ccccc2Cl)[C@@H]1c1ccc(CO)cc1` came in with a composite z-score of -0.0272. On the same count and under the same terms, for `C[C@H]1COC(=O)[C@H](Cc2ccccc2)NC(=O)[C@@H](C)COC(=O)[C@H](Cc2ccccc2)NC1=O` the value was 0.815; for `CC(C)N1CC=CC23O[C@@H]4/C=C\CCCOC(=O)C4[C@H]2C(=O)N(CCO)[C@@H]3C1=O` (stereo not given in full), 2.16. Same read-out and setting: for `COC(=O)[C@@]1(Cc2ccc(OC)cc2)[C@H]2c3cc(C(=O)N(C)C)n(CCc4ccc(OC)c(Br)c4)c3C[C@H]2CN1C(=O)c1ccccc1` the value was 1.77; for `COCCOC(=O)N1C(=O)[C@@]2(c3cc(C#CCCO)ccc31)[C@H](c1ccc(O)cc1)N1[C@H](c3ccccc3)[C@H](c3ccccc3)OC(=O)[C@H]1[C@@H]2C(=O)Nc1nc2ccccc2s1`, 0.227; for `C=CC[C@]1(C(=O)N2CCCCC2)N=C(c2ccc(OCCCO)cc2)O[C@H]1c1ccccc1N=[N+]=[N-]`, 1.67. Same read-out and setting: next, `CCCC=C(CCC)[C@@H](NS(=O)(=O)c1cccc(C(F)(F)F)c1)c1ccc(C(=O)OC)cc1`: -0.0702. In the case of `COc1ccc([Si](C)(C)[C@@H]2[C@@H](CC(=O)N(CCO)Cc3ccccc3)O[C@]3(C(=O)N(Cc4cccc(N5CCC5=O)c4)c4ccccc43)[C@H]2C)cc1`, the composite z-score was 0.712.

In the case of `COc1cc([C@@H]2N[C@H](C(=O)O)Cc3c2[nH]c2ccccc32)cc(OC)c1OC`, the composite z-score was 0.0318. Still for that read-out and setting: next, `COCC(=C=CC[C@H](O)c1ccc(OCCO)cc1)C[C@H](O)c1ccccn1`: 0.508. On the same count and under the same terms, for `COCCOC(=O)N1C(=O)[C@@]2(c3cc(C#CC4(O)CCCCCC4)ccc31)[C@H](C(=O)N1CCCCCCC1)[C@H]1C(=O)O[C@H](c3ccccc3)[C@H](c3ccccc3)N1[C@@H]2c1ccc(O)cc1` the value was 0.768; for `C=CCC(OC(C)=O)[C@@H]1[C@@H](N(Cc2cc3ccccc3o2)C(=O)c2ccc(C)cc2)c2cc(OCCCO)ccc2N1C(=O)c1ccc2ccccc2n1` (stereo not given in full), -0.019; for `C=C(COC)C(=O)CC[C@H](OC(=O)c1ccccc1-c1ccccc1C(=O)O)c1cccc(OCCO)c1`, 1.66.

On to `CC(C)[Si](OCC[C@H]1O[C@]2(C(=O)N(Cc3ccccc3)c3ccccc32)[C@@H](C)[C@@H]1[Si](C)(C)O)(C(C)C)C(C)C`, for which the composite z-score was 0.676. The same measure, in the same setting: next, `CO[C@H]1COC(=O)CC=C[C@H](C)[C@@H](OC)COC(=O)CC=C[C@@H]1C`: -0.768. The same measure, in the same setting: next, `COCCOC(=O)N1C(=O)[C@@]2(c3cc(C#CC4=CCCCC4)ccc31)[C@H](C(=O)NC[C@H](O)c1ccccc1)[C@H]1C(=O)O[C@H](c3ccccc3)[C@H](c3ccccc3)N1[C@@H]2c1ccccc1OCCO`: 0.616. The same measure, in the same setting: next, `COc1cc2c(cc1OC)CN(C(=O)[C@H]1[C@@H]3C(=O)O[C@@H](c4ccccc4)[C@@H](c4ccccc4)N3[C@@H](c3ccc(O)cc3)[C@]13C(=O)Nc1ccc(C#CC4(O)CCCCCC4)cc13)CC2`: 2.26; `CN(C)C(=O)[C@@]1(Cc2ccccc2N=[N+]=[N-])N=C(c2ccc(OCCCO)cc2)O[C@H]1c1ccccc1CN=[N+]=[N-]`: 1.56. The molecule `CO[C@H]1COC(=O)[C@@H](C)COC(=O)[C@H](Cc2ccccc2)NC(=O)CC=C[C@H]1C` yielded a composite z-score of -0.323. For the molecule `CC(=O)NCCCC[C@@H]1NC(=O)[C@H]2C[C@@H](C(=O)NCCCCCCN(C)C)[C@@H](c3cccc(OCCO)c3)N2C1=O`, the composite z-score was determined as 0.681. On the same count and under the same terms, for `C=CCC(OC(C)=O)[C@@H]1[C@@H](N(Cc2ccc(-c3ccccc3)cc2)C(=O)c2ccc(-c3ccccc3)cc2)c2cc(OCCCO)ccc2N1C(=O)Cc1ccc(OC)cc1` (stereo not given in full) the value was 0.0866; for `COCCCNC(=O)[C@@H]1c2ccccc2C(=O)N(CC23CC4CC(CC(C4)C2)C3)[C@H]1c1ccc(CO)cc1`, -0.0557. Still for that read-out and setting: for `C=CCN1C(=O)[C@]2(O[C@H](CCn3cc(CCO)nn3)[C@@H]([Si](C)(C)c3ccc(OC)cc3)[C@@H]2C)c2cc(NC(=O)c3ccc(OC)cc3)ccc21` the value was 0.439; for `C=C(CCCC)/C(=C/C[C@@H](OC(=O)c1ccncc1)c1ccc(CO)o1)c1cnc2ccccc2c1`, 0.786; for `COC(=O)Cn1c(C(=O)N2CCCC2)cc2c1C[C@H]1CN(C(=O)c3ccccc3)[C@@](Cc3ccc(OC)cc3)(C(=O)OC)[C@@H]21`, 1.8. `C=C(CCCC)C(=O)CC[C@@H](OC(C)=O)c1ccccc1OCCO` displayed a composite z-score of -0.52.

Take `CCOC(=O)C[C@H]1[C@H](OC(=O)c2cc3ccccc3oc2=O)[C@@H](NC(=O)C2CCCCC2)c2cc(OCCCO)ccc2N1C(=O)c1ccc2ccccc2n1`: the composite z-score was found to be 0.295.

`COC(=O)C(CC#Cc1ccc2c(c1)[C@]1(C(=O)N2)[C@H](C(=O)N2CCCCCCC2)[C@H]2C(=O)O[C@H](c3ccccc3)[C@H](c3ccccc3)N2[C@@H]1c1ccc(O)cc1)C(=O)OC`: the composite z-score is -0.712. Still for that read-out and setting: for `C=C[C@H](OC)[C@@H](OC(=O)Nc1ccc(SC)cc1)c1ccc(O)c(F)c1` the value was 0.756; for `O=C1O[C@@H](c2ccccc2)[C@@H](c2ccccc2)N2[C@@H](c3ccc(OCCO)cc3)[C@]3(C(=O)Nc4ccc(C#CCCO)cc43)[C@@H](C(=O)N3CCN(c4ncccn4)CC3)[C@H]12`, 1.2; for `C=CCC(OC(C)=O)[C@@H]1[C@@H](N(Cc2cccc3ccccc23)C(=O)Cc2ccc(F)cc2)c2cc(OCCCO)ccc2N1C(=O)Cc1ccc2ccccc2c1` (stereo not given in full), -0.58. Still for that read-out and setting: for `O=C1O[C@@H](c2ccccc2)[C@@H](c2ccccc2)N2[C@@H](c3ccc(O)cc3)[C@]3(C(=O)Nc4ccc(C#CC5(O)CCCCCC5)cc43)[C@@H](C(=O)Nc3nc4ccccc4s3)[C@H]12` the value was 1.16; for `C#CCCCON=C1C[C@@H](O)[C@@H](O)[C@@H]2[C@@H]3C(=O)N(Cc4ccc5c(c4)OCO5)C(=O)[C@@H]3CC[C@@H]12`, 0.166. `O=C1O[C@H](c2ccccc2)[C@H](c2ccccc2)N2[C@H]1[C@@H](C(=O)NC[C@H](O)c1ccccc1)[C@]1(C(=O)Nc3ccc(C#CC4(O)CCCCCC4)cc31)[C@H]2c1ccc(OCCO)cc1` came in with a composite z-score of 1.02. On the same count and under the same terms, for `CCOC(=O)C1=C[C@@H](c2ccccc2)N(S(=O)(=O)c2ccc(C)cc2)[C@H]1c1ccc(F)cc1` the value was 0.871; for `O=[N+]([O-])c1ccc(C[n+]2ccc3ccc(O)cc3c2)o1`, 1.49.

The record behind these values is PubChem BioAssay.
